Several values for one entry are separate records, joined by “and”; a condition that tells them apart may be missing. Identical values can stand only once. Inconclusive results are not listed. Activity calls are given as the source filed them. The call rests on the fitted dose curve; in most records, active means well fitted curve in the direction sought with a large enough effect; inconclusive means small, poorly fitted or top-dose-only effect, or another doubt; inactive means no such curve, though single readings can be large; an effect the other way counts as inactive or inconclusive.
Assays:
[1] = Primary qHTS for inhibitors of nuclear receptor binding SET domain protein 2 (NSD2) in an isogenic RCH-ACV NSD2 p.E1099K mutant (9B) (AID 1645876); further: potency means the concentration at half of the fitted maximal effect; nearly all actives have a fitted effect of over 70% in size
[2] = Primary qHTS for inhibitors of nuclear receptor binding SET domain protein 2 (NSD2) in an RCH-ACV wild type WT cells (2C) (AID 1645877); further: potency means the concentration at half of the fitted maximal effect; nearly all actives have a fitted effect of over 70% in size
[3] = target: Glutathione peroxidase 1 (Homo sapiens) (UniProt P07203); test: Primary qHTS Assay for Inhibitors of Recombinant Selenoprotein Glutathione Peroxidase 1 (GPX1) (AID 1845191); further: nearly all actives have a fitted effect of over 65% in size
Summary of the method: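 GPX1 10 nM, GR 100 nM, GSH 1 mM, NADPH 0.5 mM, CHP 0.5 mM (final). 30-min cpd preincubation, RT. Ex340/Em450 read t=0, t=15 min.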

[4] = target: Luciferin 4-monooxygenase (Photinus pyralis) (UniProt P08659); test: Primary firefly luciferase (FLuc) qHTS assay for identification of artifact compounds. (AID 1845220); conditions: outcome: dose series up to 54.1 µM unless noted;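 further: plate controls were DMSO vehicle for no effect and no enzyme for full effect; nearly all actives have a fitted effect of over 60% in size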
Summary of the method: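 Reaction readout was CCD-imaged luminescence, taken 5 min after adding 10 nM purified firefly enzyme to compound-treated wells holding 10 uM luciferin and ATP in pH 7.6 buffer.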

[5] = Primary fluorescence-based thiol-reactive (MSTI) qHTS assay for identification of artifact compounds. (AID 1845221);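 further: thiol-reactive compounds lower the probe fluorescence signal; nearly all actives have a fitted effect of over 65% in size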
Summary of the method: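 In PBS pH 7.4 with 2% DMSO, each compound met 4 uM MSTI for one hour at ambient temperature, shielded from light, before fluorescence detection.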

[6] = tested on: Nanoluciferase (engineered Oplophorus gracilirostris luciferase); test: Primary Nanoluciferase (NLuc) qHTS assay for identification of artifact compounds. (AID 1845222);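 further: NLuc secreted into diluted conditioned medium of S16 cells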
Summary of the method: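 Concentration-response data were obtained by luminescence after 5 min with Nano-Glo substrate at 1:100. The enzyme was diluted S16 NLuc-expressing cell medium, preincubated with compound for 15 min at RT. Curves were fitted with a 4-parameter Hill model.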

CRL-7250 = normal cell line; test: Cytotoxic Profiling of Annotated Libraries Using Quantitative High-Throughput Screening (AID 1296008); conditions: Five cell lines viability, CellTiter-Glo ATP luminescence, 48-72 h; max response: hits give low values; further: nearly all actives have a fitted effect of over 60% in size; further: potency means the concentration at half of the fitted maximal effect; on max response: on the % scale 0 is the no-effect control and ±100 the full control effect
Summary of the method: (§1)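 Compounds were pin-transferred onto cells and incubated 48 or 72 hr at 37 degree Celsius, 95% humidity. CellTiter-Glo was added, plates sat 10 min at room temperature, then ATP-coupled luminescence was imaged as the viability read-out.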

HEK293 = test: as above; conditions: Five cell lines viability, CellTiter-Glo ATP luminescence, 48-72 h; max response: hits give low values
Summary of the method: as §1

HaCat = test: as above; conditions: Five cell lines viability, CellTiter-Glo ATP luminescence, 48-72 h; max response: hits give low values
Summary of the method: as §1

KB-3-1 = test: as above; conditions: Five cell lines viability, CellTiter-Glo ATP luminescence, 48-72 h; max response: hits give low values
Summary of the method: as §1

NIH3T3 = test: as above; conditions: Five cell lines viability, CellTiter-Glo ATP luminescence, 48-72 h; max response: hits give low values
Summary of the method: as §1

C33A = test: Primary qHTS to identify gynecologic anti-cancer compounds using libraries of approved drugs and bioactive compounds (AID 1345084); conditions: Gynecologic cancer cell panel viability, ATPlite luminescence, 48 h; series mostly up to 57.5 µM; further: nearly all actives have a fitted effect of over 55% in size; further: potency means the concentration at half of the fitted maximal effect
Summary of the method: (§2)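 Five-concentration response, 48 h; readout is ATP-driven luciferase luminescence.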

Es-2 = test: as above; conditions: Gynecologic cancer cell panel viability, ATPlite luminescence, 48 h; series mostly up to 57.5 µM
Summary of the method: as §2

Hek293T = test: as above; conditions: Gynecologic cancer cell panel viability, ATPlite luminescence, 48 h, control line for the selectivity index; series mostly up to 57.5 µM
Summary of the method: as §2

OV90 = test: as above; conditions: Gynecologic cancer cell panel viability, ATPlite luminescence, 48 h; series mostly up to 57.5 µM
Summary of the method: as §2

PA-1 = test: as above; conditions: Gynecologic cancer cell panel viability, ATPlite luminescence, 48 h; series mostly up to 57.5 µM
Summary of the method: as §2

Tov-21-G = test: as above; conditions: Gynecologic cancer cell panel viability, ATPlite luminescence, 48 h; series mostly up to 57.5 µM
Summary of the method: as §2

Tov112D = test: as above; conditions: Gynecologic cancer cell panel viability, ATPlite luminescence, 48 h; series mostly up to 57.5 µM
Summary of the method: as §2

CASKI = test: as above; conditions: Gynecologic cancer cell panel viability, ATPlite luminescence, 48 h; series mostly up to 57.5 µM
Summary of the method: as §2

[7] = target: Phospholipid hydroperoxide glutathione peroxidase GPX4 (Homo sapiens) (UniProt P36969); test: Primary qHTS Assay for Inhibitors of Recombinant Selenoprotein Glutathione Peroxidase 4 (GPX4) (AID 1845192); further: nearly all actives have a fitted effect of over 65% in size
Summary of the method: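 qHTS, GR-coupled: GPX4 200 nM + cpd 30 min RT → GSH 1 mM, NADPH 0.5 mM, GR 100 nM → CHP 0.5 mM start; fluor 340/450 at t0 and t15 min; no-enzyme wells as control.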

Chain of Phospholipid hydroperoxide glutathione peroxidase GPX4 (Homo sapiens) (P36969 whole entry, looked up): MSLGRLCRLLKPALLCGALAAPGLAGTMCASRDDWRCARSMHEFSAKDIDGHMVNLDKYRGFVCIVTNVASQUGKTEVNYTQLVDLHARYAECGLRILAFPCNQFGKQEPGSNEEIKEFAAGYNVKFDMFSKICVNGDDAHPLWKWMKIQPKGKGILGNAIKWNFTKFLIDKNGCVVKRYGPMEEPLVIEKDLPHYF
Chain of Glutathione peroxidase 1 (Homo sapiens) (P07203 whole entry, looked up): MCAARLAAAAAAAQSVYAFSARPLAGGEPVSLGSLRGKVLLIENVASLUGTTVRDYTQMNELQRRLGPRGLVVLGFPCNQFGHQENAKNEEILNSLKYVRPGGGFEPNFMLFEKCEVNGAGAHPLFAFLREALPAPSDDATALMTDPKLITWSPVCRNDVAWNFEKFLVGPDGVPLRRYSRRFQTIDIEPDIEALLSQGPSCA

COC1CC(O[C@H]2CC[C@]3(C)C4CC[C@]5(C)[C@@H](C6=CC(=O)OC6)[C@@H](OC(C)=O)C[C@]5(O)C4CC[C@@H]3C2)OC(C)C1O (stereo partly drawn)
inactive: Potency [3] | outcome [4] | Potency [5] | Potency [6] | max response (NIH3T3) -14.3%
active: Potency [1] 224 nM | Potency [2] 448 nM | Potency (CRL-7250) 317 nM | Potency (HEK293) 502 nM | Potency (HaCat) 796 nM | Potency (KB-3-1) 563 nM | Potency (C33A) 891 nM | Potency (Es-2) 891 nM | Potency (Hek293T) 1 µM | Potency (OV90) 3.16 µM | Potency (PA-1) 891 nM | Potency (Tov-21-G) 708 nM | Potency (Tov112D) 251 nM

CO[C@@H]1[C@H](O)[C@@H](O[C@@H]2C[C@H]3CC[C@@H]4C(CC[C@]5(C)[C@@H](C6=CC(=O)OC6)CC[C@]45O)[C@@]3(C)[C@H](O)C2)O[C@H](C)[C@@H]1O (stereo partly drawn)
inactive: Potency [3] | outcome [4] | Potency [5] | Potency [6] | max response (NIH3T3) 3.09%
active: Potency [1] 89.3 nM | Potency [2] 159 nM | Potency (CRL-7250) 112 nM | Potency (HEK293) 224 nM | Potency (HaCat) 1780 nM | Potency (KB-3-1) 448 nM | Potency (C33A) 199 nM | Potency (CASKI) 1.26 µM | Potency (Es-2) 178 nM | Potency (Hek293T) 0.224 µM | Potency (OV90) 1 µM | Potency (PA-1) 199 nM | Potency (Tov-21-G) 178 nM | Potency (Tov112D) 89.1 nM

CC[C@H]1C[C@@H]2CC[C@@H](O2)[C@@H](C)C(=O)O[C@H](CC)C[C@H]2CC[C@H](O2)[C@H](C)C(=O)O[C@@H](C)C[C@@H]2CC[C@@H](O2)[C@@H](C)C(=O)O[C@H](CC)C[C@H]2CC[C@H](O2)[C@H](C)C(=O)O1
inactive: Potency [3] | Potency [7] | outcome [4] | Potency [6]
active: Potency [1] 10.8 nM | Potency [2] 13.6 nM | Potency (CRL-7250) 385 nM | Potency (HEK293) 21.7 nM | Potency (HaCat) 68.5 nM | Potency (KB-3-1) 15.3 nM | Potency (NIH3T3) 38.5 nM | Potency (C33A) 224 nM | Potency (CASKI) 0.447 µM | Potency (Es-2) 501 nM | Potency (Hek293T) 0.355 µM | Potency (OV90) 0.0891 µM | Potency (PA-1) 178 nM

CN(C)c1cc2c(cc1Sc1nc3c(N)nccc3n1CCNCC(C)(C)C)OCO2
active: Potency [1] 459 nM and 662 nM | Potency [2] 365 nM and 742 nM | Potency (CRL-7250) 1840 nM | Potency (HEK293) 580 nM | Potency (HaCat) 461 nM | Potency (KB-3-1) 731 nM | Potency (NIH3T3) 1030 nM | Potency (Hek293T) 1.26 µM | Potency (PA-1) 1410 nM | Potency (Tov-21-G) 1410 nM
inactive: Potency [3] | Potency [7] | outcome [4] | Potency (Tov112D)
